Screens from PubChem.
FBA Mtb inh: inhibitors of M. tuberculosis fructose-bisphosphate aldolase; P9WQA3; purified M. tuberculosis FBA, fluorescence read-out; inhibition, % at 1 µM; hit rate 2.3% among 360,000;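 note: 0% = vehicle and 100% = reference inhibitor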
BJeLR viability: BJeLR cell viability loss | AID 1554 | hit rate 0.17% among 300,000 | inhibition, % (test concentration not listed) | BJeLR (HRASV12) viability, CellTiter-Glo ATP luminescence, 48 h; in the data active = inhibition above about 50%
GDH-TPI counter-1: inhibits GDH-TPI coupling enzymes, artifact for Mtb FBA screen | AID 588335 | hit rate 1.2% among 360,000 | GDH-TPI coupled enzyme counterscreen, NADH absorbance | inhibition, % at 4.8 µM; in the data active = inhibition above about 30%;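 note: 0% = DMSO wells and 100% = wells lacking the enzyme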
RecA splice inh: inhibitors of M. tuberculosis RecA intein splicing | P9WHJ3 | cell-free RecA intein splicing, fluorescence | inhibition, % (no concentration beside the values) | hit rate 0.75% among 290,000 | AID 2221; in the data active = inhibition above about 30%;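 note: 0% = vehicle wells and 100% = reference inhibitor control wells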
Target sequence (P9WHJ3 whole entry, looked up, canonical isoform): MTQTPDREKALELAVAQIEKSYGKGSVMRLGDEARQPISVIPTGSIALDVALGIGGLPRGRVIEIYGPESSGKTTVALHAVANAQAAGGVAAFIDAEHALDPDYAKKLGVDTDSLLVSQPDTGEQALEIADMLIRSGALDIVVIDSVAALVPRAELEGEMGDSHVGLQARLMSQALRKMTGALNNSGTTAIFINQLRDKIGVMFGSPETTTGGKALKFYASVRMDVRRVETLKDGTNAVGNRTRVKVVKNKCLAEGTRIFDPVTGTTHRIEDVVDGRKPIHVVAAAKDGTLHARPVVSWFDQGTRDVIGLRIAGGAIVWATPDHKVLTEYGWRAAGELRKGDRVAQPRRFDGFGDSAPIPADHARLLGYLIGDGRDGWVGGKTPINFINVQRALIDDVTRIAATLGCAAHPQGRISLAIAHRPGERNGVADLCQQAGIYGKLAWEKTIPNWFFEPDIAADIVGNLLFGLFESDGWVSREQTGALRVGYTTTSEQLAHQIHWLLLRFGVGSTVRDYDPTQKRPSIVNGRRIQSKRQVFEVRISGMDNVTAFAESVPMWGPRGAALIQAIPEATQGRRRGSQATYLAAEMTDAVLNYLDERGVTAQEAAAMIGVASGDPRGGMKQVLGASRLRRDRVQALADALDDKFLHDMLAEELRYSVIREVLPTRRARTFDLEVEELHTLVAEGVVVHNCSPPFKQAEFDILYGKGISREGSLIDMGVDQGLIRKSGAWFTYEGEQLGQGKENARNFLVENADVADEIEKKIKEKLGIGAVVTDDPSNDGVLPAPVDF
PrPC TRFRET: inhibitors of human cell surface prion protein PrPC | P04156 | TR-FRET read-out | inhibition, % at 13.8 µM | hit rate 0.43% among 370,000; in the data active = inhibition above about 24%; note: 0% = median of the test wells and 100% = reference compound wells
Mtb FBA confirm: confirmation of M. tuberculosis fructose-bisphosphate aldolase inhibitors | shares compounds with FBA Mtb inh | purified M. tuberculosis FBA, fluorescence read-out | inhibition, % at 1 µM | hit rate 78% among 5,600;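 note: 0% = vehicle wells and 100% = reference inhibitor wells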
GDH-TPI counter-2: GDH-TPI inhibition counter-screen for FBA inhibitors; shares compounds with FBA Mtb inh; hit rate 81% among 5,600; AID 652141; GDH-TPI coupled enzyme counterscreen, fluorescence; inhibition, % at 1 µM; in the data active = inhibition above about 10%
Starred values were filed as active, the others as inactive; i = inactive; . = no result given; + = active, no number. In the library only some 4.2% were active in any assay of this set; here they are far more common. Cut-off read from the data, not from the text of the source, unless noted: active = inhibition above about 27%; inactive = the rest.

SMILES	FBA Mtb inh	BJeLR viability	GDH-TPI counter-1	RecA splice inh	PrPC TRFRET	Mtb FBA confirm	GDH-TPI counter-2
COc1ccc2c(c1)C1OCCC1C(c1ccco1)N2 (stereo unspecified)	93*	9	44*	-2	.	96*	67*
O=C(N/N=C/c1cc2c(cc1Br)OCO2)c1cc2ccccc2o1	7	-2	22	0	0	.	.
Cc1ccc(-c2nc(P(=O)(c3ccccc3)c3ccccc3)c(N3CCOCC3)o2)cc1	-5	0	7	10	-5	.	.
CCOc1ccc2oc(C(=O)OCC(=O)NC3CCCCC3)c(C)c2c1	22	.	-6	.	-5	.	.
Cc1c(OC(C)C(=O)NCC(O)c2ccccc2)ccc2c3c(c(=O)oc12)CCC3 (stereo unspecified)	29*	2	17	-2	11	+	+
O=C(N/N=C/c1cccc([N+](=O)[O-])c1)c1cc2c(ccc3ccccc32)o1	2	-9	-1	-3	4	.	.
CCCc1cc(=O)oc2cc(C)cc(OCC(=O)NCc3ccncc3)c12	61*	9	9	1	-5	53*	41*
CSCC[C@H](NC(=O)c1ccc2ccccc2c1)C(=O)N1CCC2(CC1)NCCc1[nH]cnc12	0	-1	-4	-1	-9	.	.
CCCCc1cc(=O)oc2cc(C)cc(OCC(=O)NCc3cccnc3)c12	46*	-3	11	0	0	19	13*
O=c1[nH]c(NCCO)c(N=Cc2ccccc2)c(=O)[nH]1	85*	-13	0	-76	2	108*	94*
Cc1ccc(C2N(C)C(=O)c3ccccc3N2C)cc1 (stereo unspecified)	52*	10	9	-1	9	+	+
CCN(CC)CCOC(=O)c1ccccc1Br	3	-9	2	-2	-2	.	.
C[n+]1c(-c2ccccc2)cc(-c2ccc(Cl)cc2)cc1-c1ccccc1	71*	13	-5	8	-10	79*	69*
Cc1c(C)c2ccc(OCC(=O)N(C)C)c(C)c2oc1=O	79*	13	12	-4	3	148*	125*
COc1ccccc1CCN=C(N)NS(=O)(=O)c1ccccc1F	51*	2	3	5	2	+	175*
CCc1nc(C(N)=O)c2[nH]c(=O)n(-c3ccccc3F)c2n1	105*	8	8	0	-1	91*	74*
COc1ccc2nc(/N=C(\N)NC(=O)N3c4ccccc4Sc4ccccc43)nc(C)c2c1	8	6	2	-6	-1	.	.
CC(=O)Nc1ccc(NC(=S)NC(=O)/C=C/c2ccco2)cc1	2	-17	6	0	-20	.	.
O=C(OC12CCCN(C1)/C(=C/c1ccccc1)C2)C1CCCC1 (stereo unspecified)	.	.	.	.	-3	.	.
O=c1/c(=C/c2ccc(O)cc2)sc2n1CCCN=2	-5	.	8	.	-13	.	.
Cc1cc(C)n2c(nc3ccccc32)c1C(=O)NN	18	-4	21	-8	3	.	.
COC(=O)C1=C(C(=O)OC)C2CCCC1C1N=NN(c3ccccc3)C21 (stereo unspecified)	.	.	.	.	-4	.	.
COc1cc(C(=O)NCCNc2nc3ccc(C)cc3cc2C#N)cc(OC)c1OC	39*	-12	5	-14	-3	94*	80*
O=C(Nc1ccc2c(c1)C(=O)NC2=O)c1ccccc1	41*	-5	-3	-2	5	198*	123*
CCCCn1c(NS(=O)(=O)c2ccccc2)c(C(=O)OCC)c2nc3ccccc3nc21	53*	4	16	i	-4	194*	151*
SMILES	FBA Mtb inh	BJeLR viability	GDH-TPI counter-1	RecA splice inh	PrPC TRFRET	Mtb FBA confirm	GDH-TPI counter-2
COC(=O)c1cc2c(s1)-c1ccc(OC)cc1CC2	109*	2	18	-7	6	107*	94*
CC1CCCN(CCCNC(=O)c2cc3c(s2)-c2ccccc2OC3)C1 (stereo unspecified)	.	15	23	-25	-14	.	.
Cc1nc2sc(C(=O)NCc3nccs3)c(N)c2c(C)c1Cl	.	.	.	.	2	.	.
O=C(N/N=C/C(Br)=C/c1ccccc1)c1ccccc1[N+](=O)[O-]	0	-1	12	4	-12	.	.
CCOC(=O)C1CCCN(C(=O)c2cc3c(=O)n4ccccc4nc3s2)C1 (stereo unspecified)	63*	-7	16	-61	0	10	-7
Cc1ccc(NC(=O)CN2C(=O)CCSc3ccccc32)cc1C	.	.	.	.	-8	.	.
Oc1ccccc1-c1nc2c3ccccc3c3ccccc3c2[nH]1	94*	3	12	2	5	99*	90*
COC(=O)[C@]12C[C@H](CC(=O)N3CCCCC3)C(=O)N(Cc3ccccc3)C1=C[C@H](C(C)C)O[C@@H]2C1CC1	.	.	.	.	10	.	.
Cc1nnc(N2C(=O)c3cccc4cccc(c34)C2=O)s1	16	-5	13	-1	-17	.	.
CCN(CC)CCOC(=O)c1cccc2c1-c1ccccc1C2O (stereo unspecified)	29*	4	-4	4	-1	46*	35*
Clc1ccccc1C1=CC(c2ccco2)n2ncnc2N1 (stereo unspecified)	35*	-4	14	-71	-10	156*	126*
c1ccc(Nc2ccccc2)cc1	2	-1	-4	-1	2	.	.
CCOC(=O)c1c(NC(=O)COC(=O)c2nccnc2N)sc2c1CCC2	45*	.	13	.	-5	124*	93*
CCOC(=O)N1CCN(C(=O)COc2ccc3c(c2)C(=O)CC2(CCN(C(C)=O)CC2)O3)CC1	63*	-10	10	-17	-7	139*	120*
CSCC[C@H](NC(=O)c1cc2c([nH]c3ccccc32)c(-c2ccccc2)n1)C(=O)O	47*	-5	12	1	1	24	15*
Cc1oc2c(CN3CCCC3)c(O)ccc2c(=O)c1-c1ccc(Br)cc1	89*	-8	7	-2	2	+	+
COC(=O)[C@H](CCSC)NC(=O)c1cc2c(cn1)[nH]c1ccccc12	14	-1	10	0	3	.	.
C=CCN1[C@H](CO)[C@H](c2ccc(Br)cc2)[C@@H]1C#N	.	.	.	.	7	.	.
CCOc1ccc(N=c2oc3cc(O)ccc3cc2C(=O)NCC2CCCO2)cc1 (stereo unspecified)	56*	-13	2	-87	-4	39*	36*
COCCn1nnnc1CN1CCC(O)(c2cccc(C(F)(F)F)c2)CC1	-2	10	-4	-1	-9	.	.
CCC(=O)N1CCc2cc(Br)c(S(=O)(=O)N3CCC(C(=O)NC(C)(C)C)CC3)cc21	.	.	.	.	5	.	.
CC(=O)Nc1nnc(-c2ccccn2)o1	31*	-4	-2	0	-3	+	153*
O=C(CSCc1ccccc1)Nc1ccc2c(c1)C(=O)NC2=O	0	-4	10	0	6	.	.
